Reference: PMC5540273 (PLoS ONE, 2017)

Test system: CAMK2B
Conditions: concentration: 1 μM, replicates: in singlicate; n = 1
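Note: KINOMEscan kinase panel screen.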

Row | SMILES | %Inh [%]
1 | CC(C)N1CCC(n2cnc(-c3ccc(F)cc3)c2-c2ccnc(N)n2)CC1 [SB-223132] | 0
2 | Nc1n[nH]c2nnc(-c3ccccc3)cc12 [SB-517389] | 0
3 | C[C@H]1CC[C@@H](C(=O)Nc2ccccc2)CN1c1cc(-c2ccc3c(N)n[nH]c3c2)nc(N)n1 [GSK2283293] | 0
4 | CN1CCC(n2cnc(-c3ccc(F)cc3)c2-c2ccnc(NC3CCNCC3)n2)CC1 [SB-229482] | 0
5 | Fc1cccc(COc2ccc(Nc3ncnc4sc(-c5ccc[nH]5)cc34)cc2Cl)c1 [GW707818] | 0
6 | O=C(Nc1ccccc1F)NC1CCN(c2ccnc(Nc3ccc(F)cc3)n2)C1 (stereo not drawn) [GSK1379722] | 0
7 | Clc1ccc(-c2cc(-c3c[nH]nc3-c3ccccn3)ccn2)cc1 [GW681251] | 0
8 | COc1cc2ncnc(Nc3ccc(OCc4ccccc4Br)c(Cl)c3)c2cc1OC.Cl [GI261590] | 0
9 | Cl.Cl.c1ccc(-c2cc3ccncc3cc2OC2CCNCC2)cc1 [GSK1122999] | 0

Test system: CAMK2D
Conditions: concentration: 1 μM, replicates: in singlicate; n = 1

Row | SMILES | %Inh [%]
10 | Oc1ccc2ncnc(Nc3ccc(OCc4ccccc4)cc3)c2c1 [GI262866] | 1
11 | FC(F)(F)c1ccc(-c2cc(-c3c[nH]nc3-c3ccccn3)ccn2)cc1 [GW599550] | 12
12 | CCc1nc(-c2cccc(C)c2)c(-c2ccnc(NC(=O)c3ccccc3)c2)s1 | 0
13 | CN1c2ccc(-c3ccc(C(=O)NCCO)cc3)cc2-c2[nH]ncc2S1(=O)=O | 24
14 | O=C(c1ccc(-c2cc(-c3c[nH]nc3-c3ccccn3)ccn2)cc1)N1CCCC1 [GW792479] | 3
15 | COc1ccc(-c2oc3ncnc(N)c3c2-c2ccc(OC)cc2)cc1 [SB-589132] | 3
16 | CCc1nc(-c2cccc(N(C)S(=O)(=O)c3ccccc3)c2)c(-c2ccnc(Nc3ccc(N4CCN(C(C)=O)CC4)nc3)n2)s1 [GSK1645895] | 24
17 | Fc1cccc(COc2ccc(Nc3ncnc4cc[nH]c34)cc2Cl)c1 | 9
18 | Cl.c1ccc(Cn2ncc3cc(Nc4ncnc5ccccc45)ccc32)cc1 [GW273749] | 31
19 | COC(=O)c1cccc(NC(=O)NCCNc2ccnc(Nc3ccc(F)cc3)n2)c1 [GSK1379883] | 0
20 | Cl.c1ccc(Cn2ccc3cc(Nc4ncnc5ccccc45)ccc32)cc1 [GW275568] | 24
21 | COc1ccc(Nc2nccc(N3CCC(NC(=O)c4cccc(NC(C)=O)c4)C3)n2)cc1 (stereo not drawn) [GSK1379732] | 8
22 | Nc1nccc2scc(-c3ccc4c(c3)CCN4C(=O)Cc3cc(F)ccc3F)c12 [GSK2587663] | 9
23 | Fc1ccc(Nc2nccc(-c3c(-c4ccc(Cl)cc4)nn4ncccc34)n2)cc1F [GW829058] | 0
24 | CS(=O)(=O)CCNCc1ccc(-c2ccc3ncnc(Nc4ccc(OCc5ccccc5)c(Cl)c4)c3c2)o1.Cl [GW574783] | 4
25 | Cn1ccc2ncnc(Oc3ccc(NC(=O)Nc4cccnc4)c(Cl)c3)c21 | 19
26 | COc1ccc(NC(=O)c2ccc(-c3cc(-c4nnc(C)o4)ccc3C)cc2)cc1 [GW595885] | 0
27 | NC(=O)c1sc(-n2cnc3ccccc32)cc1OCc1ccccc1F [GSK1024306] | 0
28 | Fc1ccc(-c2ncn(CCCNCc3ccccc3)c2-c2ccncc2)cc1 | 0
29 | CCC(CC)(CC)n1cnc2c(N)ncnc21 [SKF-97620] | 0
30 | N#Cc1ccc(Oc2ccc(Nc3ncnc4cc[nH]c34)cc2Cl)cc1 | 13
31 | O=C(Nc1n[nH]c2nc(-c3ccco3)c(Br)cc12)c1ccc(CN2CCCC2)cc1.O=C(O)[C@H](O)[C@@H](O)C(=O)O [SB-742352] | 0
32 | COc1ccc(-c2nc3n(c2-c2ccncc2)CCC3)cc1 [SKF-104493] | 0
33 | O=C(NCCCN1CCCC1=O)c1cnc(NCc2cc(Cl)ccc2Cl)nc1NC1CCNCC1 | 0
34 | O=C(Nc1ccccc1)Nc1ccc(Oc2ccc3nccn3n2)cc1 | 0
35 | CCCc1ccc(S(=O)(=O)NC2CCN(c3ccnc(Nc4ccc(OC)cc4)n3)C2)cc1 (stereo not drawn) [GSK1379737] | 4
36 | COC(=O)c1c(-c2ccccc2)c2cc(Cl)ccc2c(=O)n1Cc1ccc(S(C)(=O)=O)cc1 | 5
